Data taken from PubChem BioAssay (Tox21).
Inconclusive results are not listed. A call without a number means that no potency is given here. Active and inactive are the calls of the source. Unless noted, calls follow the shape of the full dose curve.

Legend:
[1] = Nuclear factor erythroid 2-related factor 2/antioxidant responsive element (Nrf2/ARE) small molecule agonists: qHTS cell viability counter screen in human keratinocytes (AID 1919968; active = well fitted curve in the direction sought with a large enough effect in the repeat runs; an effect the other way counts as inactive or inconclusive; also: nearly all actives have a fitted effect of over 55% in size; also: potency is read from the fitted curve at half-maximal effect)
Method in brief: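 Measured as CellTiter-Fluor fluorescence, this readout tracks cytotoxicity in the same wells as the ARE-luciferase screen. HaCaT reporter cells (1,500/well) received compounds after a 5 h pre-incubation and were exposed for 23 h.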

[2] = Nuclear factor erythroid 2-related factor 2/antioxidant responsive element (Nrf2/ARE) small molecule agonists: luciferase reporter gene qHTS assay in human keratinocytes (AID 1919969); also: nearly all actives have a fitted effect of over 35% in size; also: potency is read from the fitted curve at half-maximal effect
[3] = molecular target: Gonadotropin-releasing hormone receptor (Homo sapiens) (UniProt P30968); assay: Human gonadotropin-releasing hormone receptor (GnRHR) small molecule agonists, calcium flux assay in GnRHR-HEK293 cells (AID 1920063); also: nearly all actives have a fitted effect of over 35% in size
Sequence of Gonadotropin-releasing hormone receptor (Homo sapiens) (P30968 whole entry, looked up): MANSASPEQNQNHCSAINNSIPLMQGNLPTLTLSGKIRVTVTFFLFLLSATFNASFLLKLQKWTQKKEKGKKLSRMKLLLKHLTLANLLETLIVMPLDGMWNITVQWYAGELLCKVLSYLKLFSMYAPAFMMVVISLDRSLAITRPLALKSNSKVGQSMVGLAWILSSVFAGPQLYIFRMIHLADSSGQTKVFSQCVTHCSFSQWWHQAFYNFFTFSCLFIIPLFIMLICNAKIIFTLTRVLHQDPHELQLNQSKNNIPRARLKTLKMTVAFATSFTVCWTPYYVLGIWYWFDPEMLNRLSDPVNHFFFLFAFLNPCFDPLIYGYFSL
Method in brief: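 Fluorescence kinetics (480 nm excitation, 540 nm emission; 3 min, 1 s steps) report calcium mobilisation in human GnRHR-HEK293 cells in agonist mode. Dye incubation: 1 h, 37 C.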

[4] = molecular target: KiSS-1 receptor (Homo sapiens) (UniProt Q969F8); assay: Human kisspeptin (KISS1R) small molecule agonists, calcium flux assay in KISS1R-HEK293 cells (AID 1920064; active = well fitted curve in the direction sought with a large enough effect in the repeat runs; an effect the other way counts as inactive or inconclusive)
Sequence of KiSS-1 receptor (Homo sapiens) (Q969F8 whole entry, looked up): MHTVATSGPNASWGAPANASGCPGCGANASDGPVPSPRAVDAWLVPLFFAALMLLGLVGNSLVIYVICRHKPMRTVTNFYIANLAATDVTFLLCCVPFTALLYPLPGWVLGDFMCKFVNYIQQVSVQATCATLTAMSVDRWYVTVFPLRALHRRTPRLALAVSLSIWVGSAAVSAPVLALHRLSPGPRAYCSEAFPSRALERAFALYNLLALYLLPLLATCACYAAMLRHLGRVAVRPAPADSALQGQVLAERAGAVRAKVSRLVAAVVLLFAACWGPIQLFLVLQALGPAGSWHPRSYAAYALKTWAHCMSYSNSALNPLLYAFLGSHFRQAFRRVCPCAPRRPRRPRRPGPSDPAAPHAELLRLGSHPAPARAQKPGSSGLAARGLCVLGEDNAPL
Method in brief: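 Measures KISS1R agonism through calcium-sensitive dye fluorescence in stably transfected HEK293 cells, read for 3 min after pin-tool compound delivery; 15-point titrations in triplicate.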

[5] = G protein-coupled receptor (GPCR) small molecule agonists, calcium flux assay: HEK293 wild type cell line counter screen (AID 1920065)
Method in brief: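 Readout: fluorescence at 480 nm excitation/540 nm emission, sampled at 1 s intervals for 3 min. Cells had been cultured 18 h, then dye-loaded 1 h at 37 C before compound or ATP addition.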

[6] = p53 small molecule agonists, cell-based qHTS assay with rat liver microsomes (AID 1963578)
Method in brief: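 Agonist mode in p53RE-bla reporter cells, with compounds co-incubated 16 h at 37 C alongside 0.5 mg/mL rat liver microsomes and 0.5 mg/mL NADPH (final), followed by a 2 h LiveBLAzer detection step.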

[7] = p53 small molecule agonists, cell-based qHTS assay with human liver microsomes: qHTS cell viability counter screen (AID 1963579); also: nearly all actives have a fitted effect of over 45% in size; also: potency is read from the fitted curve at half-maximal effect
Method in brief: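 Metabolically activated exposure: compounds, human liver microsomes and NADPH (0.5 mg/mL final apiece) were added to p53RE-bla cells seeded 5 h earlier, left 16 h at 37 C, and then assessed for viability by CellTiter-Glo luminescence.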

[8] = p53 small molecule agonists, cell-based qHTS assay with rat liver microsomes: qHTS cell viability counter screen (AID 1963580); also: nearly all actives have a fitted effect of over 45% in size
Method in brief: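 HCT-116 p53RE-bla, 4,000 cells/well, 5 h pre-incubation; cpd + rat liver microsomes 0.5 mg/mL + NADPH 0.5 mg/mL (final); 16 h, 37 C; CellTiter-Glo, 30 min RT; luminescence.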

[9] = p53 small molecule agonists, cell-based qHTS assay (AID 1963582; active = well fitted activation curve with a large enough effect in the signal ratio in the repeat runs, not every such curve was filed as active; the % refers to the signal ratio)
Method in brief: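 Compounds are pin-transferred in DMSO onto p53RE-bla cells and incubated 16 h at 37 C. The B/G FRET beta-lactamase substrate is then applied for 2 h at RT and fluorescence recorded.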

[10] = molecular target: 5-hydroxytryptamine receptor 2A (Homo sapiens) (UniProt P28223); assay: 5-hydroxytryptamine receptor 2A (HTR2A) small molecule agonists, cell-based qHTS assay (AID 1963587); also: nearly all actives have a fitted effect of over 30% in size; also: potency is read from the fitted curve at half-maximal effect
Sequence of 5-hydroxytryptamine receptor 2A (Homo sapiens) (P28223 whole entry, looked up): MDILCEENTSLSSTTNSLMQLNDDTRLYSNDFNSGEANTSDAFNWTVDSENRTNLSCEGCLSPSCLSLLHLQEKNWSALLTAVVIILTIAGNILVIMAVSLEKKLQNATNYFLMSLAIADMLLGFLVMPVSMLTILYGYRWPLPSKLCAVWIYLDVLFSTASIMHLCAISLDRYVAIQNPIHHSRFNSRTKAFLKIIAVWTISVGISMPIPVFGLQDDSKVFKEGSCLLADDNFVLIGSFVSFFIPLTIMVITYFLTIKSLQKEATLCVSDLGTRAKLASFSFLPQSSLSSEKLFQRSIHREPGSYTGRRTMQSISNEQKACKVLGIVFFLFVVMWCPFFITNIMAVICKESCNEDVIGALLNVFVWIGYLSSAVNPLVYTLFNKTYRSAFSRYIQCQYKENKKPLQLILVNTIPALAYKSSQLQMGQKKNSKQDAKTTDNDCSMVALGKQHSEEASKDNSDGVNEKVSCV
Method in brief: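 Kinetic calcium-flux fluorescence (2 min, 1 sec intervals) after compound addition in agonist mode. HTR2A-CHO cells were cultured 18 h, then dye-loaded 1 h at 37 C.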

[11] = molecular target: Muscarinic acetylcholine receptor M1 (Homo sapiens) (UniProt P11229); assay: Cholinergic receptor muscarinic 1 (CHRM1) small molecule antagonists, cell-based qHTS assay (AID 1963588); also: nearly all actives have a fitted effect of over 40% in size
Sequence of Muscarinic acetylcholine receptor M1 (Homo sapiens) (P11229 whole entry, looked up): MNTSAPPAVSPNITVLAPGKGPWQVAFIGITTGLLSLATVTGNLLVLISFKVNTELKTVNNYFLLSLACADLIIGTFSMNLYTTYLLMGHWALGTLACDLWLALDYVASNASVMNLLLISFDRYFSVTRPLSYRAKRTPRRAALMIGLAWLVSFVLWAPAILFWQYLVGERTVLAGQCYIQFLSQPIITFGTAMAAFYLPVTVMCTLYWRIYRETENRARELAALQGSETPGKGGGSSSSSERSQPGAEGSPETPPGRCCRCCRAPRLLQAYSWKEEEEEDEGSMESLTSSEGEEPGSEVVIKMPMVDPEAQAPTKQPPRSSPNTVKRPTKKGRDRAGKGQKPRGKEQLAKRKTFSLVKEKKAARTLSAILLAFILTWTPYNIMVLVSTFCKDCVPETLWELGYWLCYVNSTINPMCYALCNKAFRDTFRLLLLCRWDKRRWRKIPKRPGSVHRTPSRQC
Method in brief: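 CHRM1-CHO calcium-flux assay, antagonist mode. Cells were seeded 18 h, dye-loaded 1 h at 37 C and given compound for 5 min at RT, then acetylcholine was added at 50nM. FDSS fluorescence was read 3 min; 15 concentrations, three runs.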

[12] = molecular target: Muscarinic acetylcholine receptor M1 (Homo sapiens) (UniProt P11229); assay: Cholinergic receptor muscarinic 1 (CHRM1) small molecule agonists, cell-based qHTS assay (AID 1963589); also: nearly all actives have a fitted effect of over 35% in size
Method in brief: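 Each compound was tested at 15 concentrations across three independent runs on dye-loaded CHO cells stably expressing human CHRM1, reading intracellular calcium fluorescence kinetically at 1 sec intervals.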

[13] = molecular target: Beta-2 adrenergic receptor (Homo sapiens) (UniProt P07550); assay: Adrenergic beta2 receptor (ADRB2) small molecule antagonists, cell-based qHTS assay (AID 1963592); also: series mostly up to about 92 µM; nearly all actives have a fitted effect of over 50% in size
Sequence of Beta-2 adrenergic receptor (Homo sapiens) (P07550 whole entry, looked up): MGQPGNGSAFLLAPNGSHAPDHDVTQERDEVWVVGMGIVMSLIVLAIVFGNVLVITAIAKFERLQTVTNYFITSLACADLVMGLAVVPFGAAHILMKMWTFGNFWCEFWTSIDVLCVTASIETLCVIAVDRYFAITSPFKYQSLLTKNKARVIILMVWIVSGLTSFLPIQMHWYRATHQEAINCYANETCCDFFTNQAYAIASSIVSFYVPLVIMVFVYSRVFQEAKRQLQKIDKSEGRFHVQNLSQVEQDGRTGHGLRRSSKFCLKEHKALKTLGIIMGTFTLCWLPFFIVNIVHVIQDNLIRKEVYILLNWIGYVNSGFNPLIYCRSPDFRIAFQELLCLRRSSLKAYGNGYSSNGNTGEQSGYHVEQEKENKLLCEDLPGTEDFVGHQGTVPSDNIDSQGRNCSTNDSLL
Method in brief: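 Cells (CHO, stable ADRB2 overexpression) incubated 18-20hr at 37C; compounds added from DMSO; agonist mix (1nM isoproterenol, 100uM IBMX, 25uM Ro-20-1724) added; 0.5hr RT; d2-cAMP and anti-cAMP-cryptate added; 1hr RT; 665/615 nm read.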

[14] = molecular target: D(2) dopamine receptor (Homo sapiens) (UniProt P14416); assay: Dopamine D2 receptor (DRD2) small molecule antagonists, cell-based qHTS assay (AID 1963595; active = well fitted inhibition curve with a large enough effect in the signal ratio in the repeat runs, with a control signal flat; the % refers to the signal ratio)
Sequence of D(2) dopamine receptor (Homo sapiens) (P14416 whole entry, looked up): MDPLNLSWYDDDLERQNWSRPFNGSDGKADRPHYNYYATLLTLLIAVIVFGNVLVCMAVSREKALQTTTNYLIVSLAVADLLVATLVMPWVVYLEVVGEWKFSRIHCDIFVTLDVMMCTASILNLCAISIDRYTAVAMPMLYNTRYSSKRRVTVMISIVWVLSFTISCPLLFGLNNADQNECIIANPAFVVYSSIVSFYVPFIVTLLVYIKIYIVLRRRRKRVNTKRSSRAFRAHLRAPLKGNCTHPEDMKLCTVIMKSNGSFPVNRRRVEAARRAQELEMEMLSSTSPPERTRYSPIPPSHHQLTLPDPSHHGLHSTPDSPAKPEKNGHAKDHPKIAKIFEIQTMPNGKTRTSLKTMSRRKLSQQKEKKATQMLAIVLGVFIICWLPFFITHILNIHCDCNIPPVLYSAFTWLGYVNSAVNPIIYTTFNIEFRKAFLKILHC
Method in brief: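 HTRF cAMP read-out at 665 and 620 nm emission (340 nm excitation). Antagonist mode: compounds were tested against 12 nM quinpirole in DRD2-HEK293 cells, with 200 nM NKH477 raising cAMP and 0.1 mM Ro20-1724 blocking its breakdown.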

[15] = p53 small molecule agonists, cell-based qHTS assay: qHTS cell viability counter screen (AID 1963581); also: nearly all actives have a fitted effect of over 45% in size
Method in brief: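 In the same plates used for the p53 bla reporter, HCT-116 cells given compounds for 16 h at 37 C received CellTiter-Glo; luminescence was recorded 30 min later at room temperature.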

[16] = cAMP Responsive Elements (CRE) small molecule agonists, cell-based qHTS assay (AID 1963590)
Method in brief: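 Cell line: CRE-bla HEK 293T; medium DMEM/10% dialyzed FBS/0.1 mM NEAA/1 mM pyruvate/25 mM HEPES; 3 h compound exposure; beta-lactamase FRET readout after 2 h substrate loading at RT.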

[17] = molecular target: D(2) dopamine receptor (Homo sapiens) (UniProt P14416); assay: Dopamine D2 receptor (DRD2) small molecule agonists, cell-based qHTS assay (AID 1963594); also: nearly all actives have a fitted effect of over 35% in size
Method in brief: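 cAMP accumulation in DRD2-HEK293 cells measured by HTRF after 1 h detection; compounds added 10 min before NKH477 (200nM […]) forskolin-analogue stimulation, 30 min at room temperature, with Ro20-1724 present at 0.1 mM final.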

[18] = molecular target: 5-hydroxytryptamine receptor 2A (Homo sapiens) (UniProt P28223); assay: 5-hydroxytryptamine receptor 2A (HTR2A) small molecule antagonists, cell-based qHTS assay (AID 1963586); also: nearly all actives have a fitted effect of over 45% in size
Method in brief: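 Antagonist-mode intracellular calcium assay: DOI (4 nM) added after 5 min compound pre-incubation at room temperature to dye-loaded HTR2A-CHO cells. Fluorescence followed for 3 min, sampled every second.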

[19] = cAMP Responsive Elements (CRE) small molecule antagonists, cell-based qHTS assay (AID 1963591; active = well fitted inhibition curve with a large enough effect in the signal ratio in the repeat runs, not every such curve was filed as active; the % refers to the signal ratio)
Method in brief: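 Inhibition of NKH477-driven (0.25 uM final) CRE-beta-lactamase signal in HEK293T cells, 3 h compound exposure at 37 °C, detected by FRET substrate fluorescence.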

[20] = molecular target: Beta-2 adrenergic receptor (Homo sapiens) (UniProt P07550); assay: Adrenergic beta2 receptor (ADRB2) small molecule agonists, cell-based qHTS assay (AID 1963593);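 also: CHO cells stably overexpressing human ADRB2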
Method in brief: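 CHO cells stably over-expressing ADRB2 were plated overnight at 37C, then dosed with compounds plus a stimulation mix containing 100uM IBMX and 25uM Ro-20-1724 for 0.5hr at room temperature. cAMP was measured by HTRF competition, 1hr.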

SMILES	Potency [1]	Potency [2]	Potency [3]	Potency [4]	Potency [5]	Potency [6]	Potency [7]	Potency [8]	Potency [9]	Potency [10]	Potency [11]	Potency [12]	Potency [13]	Potency [14]	Potency [15]	Potency [16]	Potency [17]	Potency [18]	Potency [19]	Potency [20]
Cc1cc2c3c(c1)C(c1ccccc1)=N[C@@H](NC(=O)c1ccncc1)C(=O)N3CC2	inactive	inactive	inactive	inactive	inactive	inactive	inactive	inactive	inactive	inactive	inactive	inactive	inactive	inactive						
CN1C2CCC(C)(C)C1CC(OC(=O)C(O)(c1cccs1)c1cccs1)C2 (centres undefined)	inactive	inactive	inactive	inactive	inactive	inactive	inactive	inactive	inactive	inactive				inactive	inactive	inactive	inactive			
COc1ccc2c(c1OC)C(=O)O[C@H]2[C@@H]1c2cc3c(cc2CCN1C)OCO3	inactive	inactive	inactive	inactive	inactive		inactive	inactive	inactive			inactive		inactive	inactive	inactive		inactive	inactive	
C=CCC1(C(C)CC)C(=O)NC(=O)NC1=O (centres undefined)	inactive	inactive	inactive	inactive	inactive	inactive		inactive	inactive	inactive	inactive				inactive	inactive	inactive	inactive	inactive	
CCCCCCCCCCCCCN1CC(C)OC(C)C1 (centres undefined)	inactive	inactive	inactive	inactive	inactive	inactive		inactive	inactive	inactive			inactive	inactive	inactive		inactive		inactive	inactive
CCOC(=O)c1ncn2c1CN(C)C(=O)c1c(I)cccc1-2	inactive	inactive	inactive	inactive	inactive	inactive	inactive	inactive	inactive	inactive	inactive	inactive	inactive			inactive	inactive	inactive		inactive
COC(=O)c1ccccc1S(=O)(=O)NC(=O)Nc1nc(C)nc(OC)n1	inactive	inactive	inactive	inactive	inactive	inactive	inactive		inactive	inactive		inactive	inactive	inactive	inactive	inactive	inactive	inactive		
Clc1ccc(-c2ccccc2)cc1	inactive	inactive	inactive	inactive	inactive	inactive	inactive	inactive		inactive		inactive	inactive	inactive	inactive	inactive	inactive	inactive	inactive	
O=[N+]([O-])c1cccc2cccnc12	inactive	inactive	inactive	inactive	inactive		inactive	inactive	inactive	inactive	inactive	inactive	inactive	inactive	inactive	inactive	inactive	inactive	inactive	inactive
CN(C)c1ccc(N)cc1	29.9 µM (active)	8.42 µM (active)	inactive	inactive	inactive	inactive	35.5 µM (active)		inactive	inactive		inactive			inactive			inactive	inactive	
CNC(C)Cc1ccc2c(c1)OCO2 (centres undefined)	inactive	84.3 µM (active)	inactive	inactive	inactive	inactive	inactive	inactive	inactive	0.602 µM (active)	inactive	inactive		inactive	inactive	inactive			inactive	
CC1N=C(N)OC1c1ccccc1 (centres undefined)	inactive	inactive	inactive	inactive	inactive	inactive	inactive	inactive	inactive	inactive	inactive		inactive		inactive	inactive	inactive		inactive	
CC(C)(C)C(=O)C(Oc1ccc(Cl)cc1)n1cncn1 (centres undefined)	inactive	inactive	inactive	inactive	inactive	inactive	inactive	inactive	inactive	inactive		inactive	inactive	inactive	inactive		inactive	inactive	inactive	inactive
CNC(=O)O/N=C(/CSC)C(C)(C)C	inactive	inactive	inactive	inactive	inactive		inactive	inactive	inactive	inactive	inactive	inactive	inactive	inactive	inactive	inactive	inactive	inactive	inactive	inactive
CCSCc1ccccc1OC(=O)NC	inactive	inactive	inactive	inactive	inactive		inactive	inactive	inactive	inactive	inactive	inactive	inactive	inactive	inactive	inactive		inactive	inactive	inactive
CCOP(=S)(OCC)Oc1ccc(Cl)cc1Cl	inactive	inactive	inactive	inactive	inactive		45.8 µM (active)	inactive	inactive	inactive	inactive	inactive	inactive		inactive	inactive	inactive	inactive	inactive	inactive
c1cc[n+]2c(c1)-c1cccc[n+]1CC2	inactive	inactive	inactive	inactive	inactive	inactive		inactive		inactive	inactive			inactive		inactive	inactive	inactive	inactive	inactive
